HT1080-NT tox: qHTS for induction of synthetic lethality in tumor cells producing 2HG: qHTS for the HT-1080-NT fibrosarcoma cell line. HT-1080-NT fibrosarcoma viability, CellTiter-Glo ATP luminescence, 48 h. Potency, µM (top dose mostly 46.1 µM), for inactives: top-dose activity, negative = less viability, actives largely listed as cytotoxic. 360,000 tested, 1.6% active. AID 686970, 2013;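 also: NT is the 2HG producing partner of a matched IDH1 knockdown line; 0% = DMSO-treated cells and -100% = media-only wells without cells; nearly all actives have a fitted effect of over 55% in size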
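HT-1080-NT; 750 cells/well; 5% FBS RPMI; 48 h compound, 37 degrees C; CellTiter-Glo luminescence; curve fitting and curve-class assignment.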
HT1080 IDH1KD tx: qHTS for induction of synthetic lethality in tumor cells producing 2HG: qHTS for the HT-1080-IDH1KD cell line; Potency, µM (titrated, usually from 46.1 µM), for inactives: top-dose activity, negative = toxicity, actives largely listed as cytotoxic; 360,000 tested, 2% active; AID 686971, 2013; HT-1080 IDH1 knockdown viability, ATP luminescence, 48 h;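 also: 0% = DMSO wells and -100% = cell-free medium wells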
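IDH1KD HT-1080 cells, 750/well, RPMI + 5% FBS; compound pinned after 2 h settling; 48 h, 37 °C; CellTiter-Glo luminescence; % activity normalised to DMSO and no-cell wells; curves fitted, classed by r2 and efficacy.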
ATXN2 expr inh: Primary qHTS for Inhibitors of ATXN expression; HEK-293 ATXN2-luciferase reporter, luminescence, 24 h; Potency, µM (series often up to 57 µM), for inactives: top-dose activity change, negative = inhibition, hits mostly inhibitors; 360,000 tested, 0.72% active; AID 1745845, 2022; also: % is scaled to controls: 0 for no effect and ±100 for the full control effect; nearly all actives have a fitted effect of over 55% in size
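qHTS (up to 57 uM final) was run with 24 h compound exposure of reporter cells at 37 °C. Each well was multiplexed: SteadyGlo luminescence measured ATXN2-luciferase expression after a fluorogenic Gly-Phe-AFC viability readout (25 uM final).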
ATXN viability: Viability Counterscreen for Primary qHTS for Inhibitors of ATXN expression; S2 cells (HEK-293 line with an ATXN2-luciferase reporter) viability, CellTiter-Fluor protease fluorescence, 24 h; 400,000 tested, 0.49% active; Potency, µM (highest dose often 56.7 µM), actives largely listed as cytotoxic; also: nearly all actives have a fitted effect of over 40% in size
KB-3-1 cytotox: qHTS assay for MDR1-selective chemotherapeutics: Primary screen using the parental adenocarcinoma cell KB-3-1; KB-3-1 viability, CellTiter-Glo ATP luminescence, 72 h; Potency, µM (top dose mostly 46.1 µM), most hits filed as cytotoxic; 400,000 tested, 1.4% active; AID 1347075, 2019; also: % is scaled to controls: 0 for no effect and ±100 for the full control effect; nearly all actives have a fitted effect of over 60% in size
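Here the drug-naive KB-3-1 line serves as comparator for MDR sub-line selectivity; cells received compound titrations, 72 h at 37 °C, then CellTiter-Glo readout.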
KB-V1 cytotox: qHTS assay for MDR1-selective chemotherapeutics: Primary screen using the drug-selected MDR subline cells KB-V1. KB-V1 MDR cells viability, CellTiter-Glo, 72 h. Potency, µM (top dose mostly 46.1 µM), hits mostly cytotoxic. 400,000 tested, 3.4% active. AID 1347076, 2019; also: % is scaled to controls: 0 for no effect and ±100 for the full control effect; nearly all actives have a fitted effect of over 60% in size
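Following 72 h at 37 degrees C with compound, KB-V1 cell viability was read by CellTiter-Glo luminescence, medium being phenol-red-free DMEM plus 10% FBS; concentration-response parameters came from normalized, curve-fitted qHTS data.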
Numbers without * were called inactive; ! = a repeat was not active. Rows were chosen to be rich in hits. Some 6.2% of all compounds tested hit in one or more screens of this group. Calls follow the shape of the dose curve; as a rule, active = well fitted curve in the direction sought with a large enough effect; inconclusive = small, poorly fitted or top-dose-only effect, or another doubt; inactive = no such curve, though single readings can be large; an effect the other way counts as inactive or inconclusive. Potency is read from the fitted curve at half-maximal effect.

How did CC(c1ccccc1)n1cc(C(=O)NCc2ccccn2)nn1 (configuration not stated) do in these assays?
HT1080-NT tox: 1%; HT1080 IDH1KD tx: -5%; ATXN2 expr inh: 3%; ATXN viability: inactive; KB-3-1 cytotox: inactive; KB-V1 cytotox: inactive

How did CC1(C)N=C(N)N=C(N)N1c1cccc(CN)c1 do in these assays?
HT1080-NT tox: 2%; HT1080 IDH1KD tx: inconclusive; ATXN2 expr inh: 11%; ATXN viability: inactive; KB-3-1 cytotox: inactive; KB-V1 cytotox: inactive

What do the screens show for `O=C(Nc1ccc([N+](=O)[O-])cc1Cl)c1ccccc1O`?
KB-3-1 cytotox: 2.9µM*!; KB-V1 cytotox: 16µM*

What do the screens show for `O=C(C[C@@H]1C/C=C/CC[C@H](Cc2ccc(F)cc2)C(=O)OC[C@@H](Cc2ccccc2)NC1=O)N[C@H](CO)Cc1ccccc1`?
HT1080-NT tox: inconclusive; HT1080 IDH1KD tx: inconclusive; ATXN2 expr inh: 11µM*; ATXN viability: 13µM*; KB-3-1 cytotox: inconclusive; KB-V1 cytotox: inactive

What do the screens show for `COc1cc(SSc2cc(OC)cc([N+](=O)[O-])c2N)c(N)c([N+](=O)[O-])c1`?
HT1080-NT tox: -1%; HT1080 IDH1KD tx: -12%; ATXN viability: 7.9µM*; KB-3-1 cytotox: inconclusive; KB-V1 cytotox: inconclusive

Results for CCN(CC)CCn1c2ccccc2c2cnc(N)c(C#N)c21 ?
HT1080-NT tox: -13%; HT1080 IDH1KD tx: inconclusive; ATXN2 expr inh: 14µM*; ATXN viability: inactive; KB-3-1 cytotox: 23µM*; KB-V1 cytotox: inconclusive

Results for COc1cccc(CN(C)CC(=O)Nc2cc(S(=O)(=O)N3CCCC3)ccc2Cl)c1OC ?
HT1080-NT tox: -7%; HT1080 IDH1KD tx: -3%; ATXN2 expr inh: -25%; ATXN viability: inactive; KB-3-1 cytotox: inconclusive; KB-V1 cytotox: 21µM*

What do the screens show for `CCCCn1c(N)c(N(CCOC)C(=O)CCNC(=O)c2ccccc2Cl)c(=O)[nH]c1=O`?
HT1080-NT tox: 20%; HT1080 IDH1KD tx: 8%; ATXN2 expr inh: 8%; ATXN viability: inactive; KB-3-1 cytotox: inactive; KB-V1 cytotox: inconclusive

How did CCOC(=O)CN1C(=O)C(Sc2n[nH]c(-c3cccc(C)c3)n2)CCc2ccccc21 (configuration not stated) do in these assays?
HT1080-NT tox: inconclusive; HT1080 IDH1KD tx: inconclusive; ATXN2 expr inh: 1%; ATXN viability: inactive; KB-3-1 cytotox: inactive; KB-V1 cytotox: 21µM*

How did COc1ccc2c(c1)[nH]c1c(=O)n(CC3CCCO3)cnc12 (configuration not stated) do in these assays?
HT1080-NT tox: 6%; HT1080 IDH1KD tx: 5%; ATXN2 expr inh: 23%; ATXN viability: inactive; KB-3-1 cytotox: inactive; KB-V1 cytotox: 21µM*

How did C(=C\c1ccccc1)/CN1CCN(C(c2cc3ccccc3o2)c2nnnn2C2CCCCC2)CC1 (configuration not stated) do in these assays?
HT1080-NT tox: 6%; HT1080 IDH1KD tx: 2%; ATXN2 expr inh: 5%; ATXN viability: inactive; KB-3-1 cytotox: inactive; KB-V1 cytotox: inactive

What do the screens show for `Cc1ccc2oc(C(=O)Nc3c(C(=O)Nc4ccccc4)oc4ccccc34)cc(=O)c2c1`?
ATXN2 expr inh: 2%; ATXN viability: inactive; KB-3-1 cytotox: inactive; KB-V1 cytotox: inactive

Results for CC(C)C[C@@H](CN1CCC[C@@H]1CN1C(=O)C(=O)NC[C@@H]1Cc1ccccc1)N1C[C@H](Cc2ccccc2)N(CC2CCCCCC2)C(=O)C1=O ?
HT1080-NT tox: 5%; HT1080 IDH1KD tx: 9%; ATXN2 expr inh: 8%; ATXN viability: inconclusive; KB-3-1 cytotox: inconclusive; KB-V1 cytotox: inactive

Results for COc1ccc2c(c1)cc1c(=O)n(CC(=O)NCc3ccco3)nc(C)n12 ?
ATXN2 expr inh: -10%; ATXN viability: inactive; KB-3-1 cytotox: inactive; KB-V1 cytotox: inactive

How did CC(=O)c1ccc(-c2ccc3c4c(ccc3c2)OC(CNC(=O)C(C)N2CCOCC2)C4)s1 (configuration not stated) do in these assays?
ATXN viability: inactive

Results for COCCn1c(SCC(=O)N2CCc3ccccc3C2)nc2cc(Cl)ccc2c1=O ?
HT1080-NT tox: 10%; HT1080 IDH1KD tx: 25%; ATXN2 expr inh: -8%; ATXN viability: inconclusive; KB-3-1 cytotox: inconclusive; KB-V1 cytotox: 1.8µM*

What do the screens show for `Cn1c(=O)c(C(=O)Nc2ccccc2S(N)(=O)=O)c(O)c2ccccc21`?
HT1080-NT tox: -19%; HT1080 IDH1KD tx: -25%; ATXN2 expr inh: 39%; ATXN viability: inactive; KB-3-1 cytotox: inactive; KB-V1 cytotox: inconclusive

How did Cc1ccc(-c2noc(CN(C(=O)Cc3ccccc3)C(C)C)n2)cc1 do in these assays?
HT1080-NT tox: -16%; HT1080 IDH1KD tx: -30%; ATXN2 expr inh: 2%; ATXN viability: inactive; KB-3-1 cytotox: inactive; KB-V1 cytotox: 23µM*

How did Cc1nc([N+](=O)[O-])c(Br)n1CC(=O)c1ccc(Br)cc1 do in these assays?
HT1080-NT tox: 21µM*; HT1080 IDH1KD tx: inconclusive; ATXN2 expr inh: -19%; ATXN viability: inconclusive; KB-3-1 cytotox: inconclusive; KB-V1 cytotox: inconclusive

Results for CC(C)OC(=O)C1=CN(C(=O)c2ccc(F)c(F)c2)CC(C)(C)c2c1[nH]c1ccccc21 ?
ATXN2 expr inh: 6%

How did COC(=O)c1ccc2c(=O)n(CCCCCC(=O)N3CCN(c4cc(Cl)ccc4C)CC3)c(=O)[nH]c2c1 do in these assays?
ATXN2 expr inh: -14%; ATXN viability: inactive; KB-3-1 cytotox: inactive; KB-V1 cytotox: inactive

Results for CC(NC(=O)c1ccccc1)C(=O)NC1CCCc2ccccc21 (configuration not stated) ?
HT1080-NT tox: -1%; HT1080 IDH1KD tx: 13%; ATXN2 expr inh: 4%; ATXN viability: inactive; KB-3-1 cytotox: inactive; KB-V1 cytotox: inactive

Results for O=C(Cc1cccs1)Nc1nc(-c2ccccc2)cs1 ?
HT1080-NT tox: -28%; HT1080 IDH1KD tx: inconclusive; ATXN2 expr inh: 17%; ATXN viability: inactive; KB-3-1 cytotox: inconclusive; KB-V1 cytotox: 16µM*

Results for Cc1ccc(NC(=O)NCc2cccn2Cc2ccccc2)c(C)c1 ?
ATXN2 expr inh: 7%; ATXN viability: inactive; KB-3-1 cytotox: inactive; KB-V1 cytotox: inactive

Results for Cc1ccc(Cl)cc1-n1ncc2c(NCCCc3ccccc3)ncnc21 ?
ATXN2 expr inh: inconclusive; ATXN viability: 32µM*; KB-3-1 cytotox: inconclusive; KB-V1 cytotox: inconclusive

What do the screens show for `O=S(=O)(c1ccc(N2CCN(S(=O)(=O)c3ccc4c(c3)OCCO4)CC2)nc1)N1CCCC1`?
HT1080-NT tox: -12%; HT1080 IDH1KD tx: -14%; ATXN2 expr inh: -13%; ATXN viability: inactive; KB-3-1 cytotox: inconclusive; KB-V1 cytotox: 8.2µM*

How did Cc1ccc(C(=O)Nc2cccc(-c3cnc4ccccc4n3)c2)cc1 do in these assays?
HT1080-NT tox: -6%; HT1080 IDH1KD tx: 20%; ATXN2 expr inh: 3%; ATXN viability: inconclusive; KB-3-1 cytotox: inactive; KB-V1 cytotox: inactive
